What was measured:
Assay in all cases: DAPPL (digital affinity profiling via proximity ligation, sequencing); 10 mM Tris-HCl pH 7.5, 50 mM NaCl, 1 mM DTT, 4% glycerol, room temperature, 30 min; GST-TFs on glutathione beads, 16-mer random dsDNA library, 0.1% formaldehyde crosslink after washing; high values mean tight binding
ETV5 = ETV5 (Homo sapiens, UniProt P41161 1-510); settings: protein: recombinant; tags: N-terminal GST; dsDNA, one strand shown
Procedure, shortened: (§1)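 Pools of DNA-barcoded human transcription factors, expressed in yeast as GST fusions on glutathione beads and combined with a tag-only sample, were incubated with 200 nmole of a 16-mer random double-stranded DNA library. Incubation took 30 min at room temperature in Tris/NaCl/DTT/glycerol buffer and was followed by washing, 0.1% formaldehyde crosslinking, proximity ligation (BsaI/T4 ligase, 1 h, 37 °C), PCR amplification and sequencing on an Illumina NextSeq500. Binding signal is the ratio of a hexamer's read frequency for a factor to its frequency for the tag-only sample.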

HSF1 = HSF1 (Homo sapiens, UniProt Q00613 1-529); settings: protein: recombinant; tags: N-terminal GST; chain copies: 3; dsDNA, one strand shown
Chain of HSF1 (Q00613 whole entry): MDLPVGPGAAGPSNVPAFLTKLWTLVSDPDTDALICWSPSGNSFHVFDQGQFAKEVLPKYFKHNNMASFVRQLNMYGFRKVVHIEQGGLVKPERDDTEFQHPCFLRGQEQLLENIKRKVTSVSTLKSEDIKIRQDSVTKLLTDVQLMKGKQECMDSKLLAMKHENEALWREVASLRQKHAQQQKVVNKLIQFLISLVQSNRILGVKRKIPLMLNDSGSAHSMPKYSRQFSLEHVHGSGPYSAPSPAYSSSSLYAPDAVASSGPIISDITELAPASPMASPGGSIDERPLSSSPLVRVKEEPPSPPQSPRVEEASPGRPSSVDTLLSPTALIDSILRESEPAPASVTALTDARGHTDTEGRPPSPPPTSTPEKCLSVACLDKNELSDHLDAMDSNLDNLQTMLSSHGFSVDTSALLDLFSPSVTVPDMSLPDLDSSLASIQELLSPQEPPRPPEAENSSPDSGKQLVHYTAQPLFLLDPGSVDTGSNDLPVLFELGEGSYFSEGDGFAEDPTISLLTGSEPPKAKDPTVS
Procedure, shortened: as §1

SPIC = target: T1, SPIC (Homo sapiens, UniProt Q8N5J4 1-248); settings: protein: recombinant; tags: N-terminal GST; dsDNA, one strand shown
T1 sequence: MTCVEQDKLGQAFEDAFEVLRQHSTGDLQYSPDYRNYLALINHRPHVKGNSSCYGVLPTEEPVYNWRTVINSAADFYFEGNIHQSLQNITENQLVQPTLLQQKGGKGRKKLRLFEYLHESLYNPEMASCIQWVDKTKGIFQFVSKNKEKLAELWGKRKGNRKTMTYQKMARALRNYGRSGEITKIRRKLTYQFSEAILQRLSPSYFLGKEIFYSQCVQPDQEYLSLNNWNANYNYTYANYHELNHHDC
Procedure, shortened: as §1

ELF4 = ELF4 (Homo sapiens, UniProt Q99607 1-663); settings: protein: recombinant; tags: N-terminal GST; dsDNA, one strand shown
Chain of ELF4 (Q99607 whole entry): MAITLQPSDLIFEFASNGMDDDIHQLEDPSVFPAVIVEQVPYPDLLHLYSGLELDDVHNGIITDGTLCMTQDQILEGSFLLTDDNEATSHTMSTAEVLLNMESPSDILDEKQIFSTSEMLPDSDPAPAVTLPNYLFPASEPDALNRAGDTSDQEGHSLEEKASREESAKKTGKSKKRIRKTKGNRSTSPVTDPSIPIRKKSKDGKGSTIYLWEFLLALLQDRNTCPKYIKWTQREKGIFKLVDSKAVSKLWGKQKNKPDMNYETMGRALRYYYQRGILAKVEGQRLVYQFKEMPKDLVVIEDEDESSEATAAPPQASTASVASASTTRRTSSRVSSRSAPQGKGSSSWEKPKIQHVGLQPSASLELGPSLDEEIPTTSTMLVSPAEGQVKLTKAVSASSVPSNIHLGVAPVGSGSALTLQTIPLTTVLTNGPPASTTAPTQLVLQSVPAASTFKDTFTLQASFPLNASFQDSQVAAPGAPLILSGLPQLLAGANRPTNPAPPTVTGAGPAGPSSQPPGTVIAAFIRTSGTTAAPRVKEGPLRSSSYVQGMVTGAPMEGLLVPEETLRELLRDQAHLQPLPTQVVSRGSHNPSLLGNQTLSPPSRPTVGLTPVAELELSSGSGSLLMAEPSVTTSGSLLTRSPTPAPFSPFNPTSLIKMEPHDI
Procedure, shortened: as §1

ELK4 = target: T2, ELK4 (Homo sapiens, UniProt P28324-2 1-405); settings: protein: recombinant; tags: N-terminal GST; dsDNA, one strand shown
T2 sequence: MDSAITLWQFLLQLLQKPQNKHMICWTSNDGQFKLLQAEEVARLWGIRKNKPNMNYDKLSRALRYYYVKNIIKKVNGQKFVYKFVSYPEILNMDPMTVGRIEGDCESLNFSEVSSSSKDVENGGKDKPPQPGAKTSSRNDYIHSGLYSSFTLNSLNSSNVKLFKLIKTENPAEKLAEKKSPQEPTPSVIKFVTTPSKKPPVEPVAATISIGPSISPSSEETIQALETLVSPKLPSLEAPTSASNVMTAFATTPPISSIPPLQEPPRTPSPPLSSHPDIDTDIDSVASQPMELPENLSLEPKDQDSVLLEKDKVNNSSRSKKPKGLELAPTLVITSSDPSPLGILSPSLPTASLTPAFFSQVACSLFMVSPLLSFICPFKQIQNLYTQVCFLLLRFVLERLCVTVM
Procedure, shortened: as §1

ETV2 = target: T3, ETV2 (Homo sapiens, UniProt O00321 1-342); settings: protein: recombinant; tags: N-terminal GST; dsDNA, one strand shown
T3 sequence: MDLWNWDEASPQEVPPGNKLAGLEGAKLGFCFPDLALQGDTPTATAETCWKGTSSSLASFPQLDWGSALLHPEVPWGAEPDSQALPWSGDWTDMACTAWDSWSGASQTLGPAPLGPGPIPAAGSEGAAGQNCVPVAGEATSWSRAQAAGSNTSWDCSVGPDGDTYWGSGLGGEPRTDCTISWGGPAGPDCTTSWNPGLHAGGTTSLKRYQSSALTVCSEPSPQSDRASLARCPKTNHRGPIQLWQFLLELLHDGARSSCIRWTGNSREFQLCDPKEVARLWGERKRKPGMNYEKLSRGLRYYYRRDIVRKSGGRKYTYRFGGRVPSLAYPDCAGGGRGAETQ
Procedure, shortened: as §1

ELF3 = target: T4, ELF3 (Homo sapiens, UniProt P78545 1-371); settings: protein: recombinant; tags: N-terminal GST; dsDNA, one strand shown
T4 sequence: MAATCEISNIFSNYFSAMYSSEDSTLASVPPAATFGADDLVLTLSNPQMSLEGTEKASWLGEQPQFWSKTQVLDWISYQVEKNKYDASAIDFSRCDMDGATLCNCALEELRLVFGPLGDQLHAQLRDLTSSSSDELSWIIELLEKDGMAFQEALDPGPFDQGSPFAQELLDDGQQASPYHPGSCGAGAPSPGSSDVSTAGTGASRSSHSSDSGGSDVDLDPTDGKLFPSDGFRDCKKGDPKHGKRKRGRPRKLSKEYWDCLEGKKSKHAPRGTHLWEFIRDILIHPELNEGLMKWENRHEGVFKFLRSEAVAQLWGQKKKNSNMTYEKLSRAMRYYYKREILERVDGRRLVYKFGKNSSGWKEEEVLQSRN
Procedure, shortened: as §1

CRX = CRX (Homo sapiens, UniProt O43186 1-299); settings: protein: recombinant; tags: N-terminal GST; dsDNA, one strand shown
Chain of CRX (O43186 whole entry): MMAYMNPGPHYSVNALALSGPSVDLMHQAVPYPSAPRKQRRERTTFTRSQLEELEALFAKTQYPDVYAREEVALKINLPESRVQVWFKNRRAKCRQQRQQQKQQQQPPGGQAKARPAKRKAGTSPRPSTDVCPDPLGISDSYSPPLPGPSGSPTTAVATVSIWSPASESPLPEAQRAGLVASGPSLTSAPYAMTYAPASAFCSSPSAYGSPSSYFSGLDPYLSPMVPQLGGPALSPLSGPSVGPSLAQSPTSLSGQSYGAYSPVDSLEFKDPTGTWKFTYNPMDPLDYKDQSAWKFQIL
Procedure, shortened: as §1

ETV1 = ETV1 (Homo sapiens, UniProt P50549 1-477); settings: protein: recombinant; tags: N-terminal GST; dsDNA, one strand shown
Chain of ETV1 (P50549 whole entry): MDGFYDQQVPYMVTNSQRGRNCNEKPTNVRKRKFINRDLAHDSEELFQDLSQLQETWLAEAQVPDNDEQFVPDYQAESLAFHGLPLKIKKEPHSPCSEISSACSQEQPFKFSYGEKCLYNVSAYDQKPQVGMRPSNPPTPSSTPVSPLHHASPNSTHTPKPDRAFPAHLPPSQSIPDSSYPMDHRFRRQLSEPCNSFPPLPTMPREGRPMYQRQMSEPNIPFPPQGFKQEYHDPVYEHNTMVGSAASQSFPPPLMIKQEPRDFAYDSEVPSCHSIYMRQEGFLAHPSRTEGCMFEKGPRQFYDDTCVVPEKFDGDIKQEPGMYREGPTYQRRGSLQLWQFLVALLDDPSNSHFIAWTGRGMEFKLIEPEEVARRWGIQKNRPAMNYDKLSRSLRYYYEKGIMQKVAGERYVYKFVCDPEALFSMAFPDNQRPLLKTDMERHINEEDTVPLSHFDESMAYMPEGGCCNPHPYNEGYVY
Procedure, shortened: as §1

ERF = target: T5, ERF (Homo sapiens, UniProt P50548 1-548); settings: protein: recombinant; tags: N-terminal GST; dsDNA, one strand shown
T5 sequence: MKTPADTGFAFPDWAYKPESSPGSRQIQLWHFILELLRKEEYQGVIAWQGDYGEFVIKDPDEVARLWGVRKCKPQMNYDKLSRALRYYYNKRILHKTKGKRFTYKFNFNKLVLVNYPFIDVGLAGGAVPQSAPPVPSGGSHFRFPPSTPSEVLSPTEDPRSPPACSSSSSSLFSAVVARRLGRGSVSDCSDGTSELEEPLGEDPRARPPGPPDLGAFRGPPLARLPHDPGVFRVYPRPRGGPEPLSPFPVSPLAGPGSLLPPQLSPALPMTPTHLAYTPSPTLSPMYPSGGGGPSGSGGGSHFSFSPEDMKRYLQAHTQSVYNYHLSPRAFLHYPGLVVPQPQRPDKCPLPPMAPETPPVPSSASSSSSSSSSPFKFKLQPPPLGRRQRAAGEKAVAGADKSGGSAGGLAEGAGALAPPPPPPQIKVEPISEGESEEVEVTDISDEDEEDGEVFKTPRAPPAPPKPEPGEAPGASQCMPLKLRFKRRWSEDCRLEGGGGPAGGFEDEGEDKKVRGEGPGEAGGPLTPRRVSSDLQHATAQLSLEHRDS
Procedure, shortened: as §1

ETV3L = target: T6, ETV3L (Homo sapiens, UniProt Q6ZN32 1-361); settings: protein: recombinant; tags: N-terminal GST; dsDNA, one strand shown
T6 sequence: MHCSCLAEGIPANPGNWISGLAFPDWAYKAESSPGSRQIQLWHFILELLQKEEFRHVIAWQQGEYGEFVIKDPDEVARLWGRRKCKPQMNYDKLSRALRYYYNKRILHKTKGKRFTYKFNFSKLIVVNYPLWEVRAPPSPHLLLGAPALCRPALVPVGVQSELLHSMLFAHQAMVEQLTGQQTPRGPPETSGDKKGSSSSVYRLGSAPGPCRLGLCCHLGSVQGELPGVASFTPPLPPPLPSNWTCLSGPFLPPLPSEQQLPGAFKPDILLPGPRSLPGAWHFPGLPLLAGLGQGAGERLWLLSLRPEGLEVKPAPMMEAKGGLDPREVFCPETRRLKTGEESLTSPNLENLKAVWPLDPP
Procedure, shortened: as §1

ETS2 = target: T7, ETS2 (Homo sapiens, UniProt P15036 1-469); settings: protein: recombinant; tags: N-terminal GST; dsDNA, one strand shown
T7 sequence: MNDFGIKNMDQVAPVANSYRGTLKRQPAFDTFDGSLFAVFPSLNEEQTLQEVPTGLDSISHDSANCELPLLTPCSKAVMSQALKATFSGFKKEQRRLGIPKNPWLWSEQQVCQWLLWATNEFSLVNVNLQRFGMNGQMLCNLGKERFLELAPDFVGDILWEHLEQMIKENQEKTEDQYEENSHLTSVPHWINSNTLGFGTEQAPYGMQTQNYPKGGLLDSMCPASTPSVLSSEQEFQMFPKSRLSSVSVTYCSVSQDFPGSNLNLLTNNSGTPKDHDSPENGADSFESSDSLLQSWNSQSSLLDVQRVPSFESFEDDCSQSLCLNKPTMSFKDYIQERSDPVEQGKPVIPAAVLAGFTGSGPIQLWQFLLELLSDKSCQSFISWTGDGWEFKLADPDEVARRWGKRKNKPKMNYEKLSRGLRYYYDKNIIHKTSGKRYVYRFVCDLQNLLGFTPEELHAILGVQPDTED
Procedure, shortened: as §1

ETV3 = target: T8, ETV3 (Homo sapiens, UniProt P41162-2 1-143); settings: protein: recombinant; tags: N-terminal GST; dsDNA, one strand shown
T8 sequence: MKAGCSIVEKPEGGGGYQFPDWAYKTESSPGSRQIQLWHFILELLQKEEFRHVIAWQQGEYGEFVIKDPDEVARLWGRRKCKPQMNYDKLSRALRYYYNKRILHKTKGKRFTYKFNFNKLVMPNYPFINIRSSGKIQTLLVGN
Procedure, shortened: as §1

ETV6 = ETV6 (Homo sapiens, UniProt P41212 1-452); settings: protein: recombinant; tags: N-terminal GST; dsDNA, one strand shown
Chain of ETV6 (P41212 whole entry): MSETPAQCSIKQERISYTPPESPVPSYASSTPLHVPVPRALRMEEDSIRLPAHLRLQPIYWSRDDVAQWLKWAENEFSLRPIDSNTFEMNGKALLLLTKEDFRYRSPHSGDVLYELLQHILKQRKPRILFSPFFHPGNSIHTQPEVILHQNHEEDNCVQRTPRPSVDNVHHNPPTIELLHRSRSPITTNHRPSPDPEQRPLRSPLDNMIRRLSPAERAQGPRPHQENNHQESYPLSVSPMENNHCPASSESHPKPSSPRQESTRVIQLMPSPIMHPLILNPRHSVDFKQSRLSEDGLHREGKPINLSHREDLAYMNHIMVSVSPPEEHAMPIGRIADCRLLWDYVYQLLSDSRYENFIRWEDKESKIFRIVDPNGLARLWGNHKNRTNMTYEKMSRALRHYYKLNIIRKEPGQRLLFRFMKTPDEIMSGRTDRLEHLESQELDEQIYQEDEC
Procedure, shortened: as §1

SPDEF = target: T9, SPDEF (Homo sapiens, UniProt O95238 1-335); settings: protein: recombinant; tags: N-terminal GST; dsDNA, one strand shown
T9 sequence: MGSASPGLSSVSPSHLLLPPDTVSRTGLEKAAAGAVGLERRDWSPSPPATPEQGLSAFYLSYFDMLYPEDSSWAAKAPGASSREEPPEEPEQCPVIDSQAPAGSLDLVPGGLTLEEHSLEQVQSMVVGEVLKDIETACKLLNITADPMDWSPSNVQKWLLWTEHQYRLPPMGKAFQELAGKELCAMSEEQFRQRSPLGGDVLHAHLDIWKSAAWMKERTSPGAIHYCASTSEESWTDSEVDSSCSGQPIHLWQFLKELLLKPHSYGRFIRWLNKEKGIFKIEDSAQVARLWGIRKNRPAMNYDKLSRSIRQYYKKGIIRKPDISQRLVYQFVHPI
Procedure, shortened: as §1

ELF5 = target: T10, ELF5 (Homo sapiens, UniProt Q9UKW6-2 1-255); settings: protein: recombinant; tags: N-terminal GST; dsDNA, one strand shown
T10 sequence: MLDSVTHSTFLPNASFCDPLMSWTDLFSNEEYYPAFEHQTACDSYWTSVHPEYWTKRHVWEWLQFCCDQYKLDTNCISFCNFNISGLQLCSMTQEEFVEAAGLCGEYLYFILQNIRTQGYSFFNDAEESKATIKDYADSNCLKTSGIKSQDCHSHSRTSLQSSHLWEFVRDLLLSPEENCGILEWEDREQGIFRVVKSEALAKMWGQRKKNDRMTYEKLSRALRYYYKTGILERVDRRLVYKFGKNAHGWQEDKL
Procedure, shortened: as §1

Chain of ETV5 (P41161 whole entry, the tested form may be a part): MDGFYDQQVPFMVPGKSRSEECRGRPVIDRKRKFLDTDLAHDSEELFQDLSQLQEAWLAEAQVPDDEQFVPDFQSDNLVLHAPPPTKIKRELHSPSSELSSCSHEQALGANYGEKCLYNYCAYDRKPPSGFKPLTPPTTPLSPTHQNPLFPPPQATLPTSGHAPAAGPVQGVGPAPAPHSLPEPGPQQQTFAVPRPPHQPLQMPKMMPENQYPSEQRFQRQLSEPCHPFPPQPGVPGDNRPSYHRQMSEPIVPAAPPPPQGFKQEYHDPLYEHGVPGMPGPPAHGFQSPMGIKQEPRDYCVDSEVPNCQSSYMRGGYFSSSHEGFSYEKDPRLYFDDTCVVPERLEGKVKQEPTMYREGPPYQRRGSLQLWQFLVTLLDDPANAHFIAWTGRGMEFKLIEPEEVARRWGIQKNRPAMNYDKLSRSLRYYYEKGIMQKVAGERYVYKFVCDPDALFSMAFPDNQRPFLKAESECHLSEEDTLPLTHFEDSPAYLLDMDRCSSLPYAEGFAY

Sequence | binding signal (ETV5) | binding signal (HSF1) | binding signal (SPIC) | binding signal (ELF4) | binding signal (ELK4) | binding signal (ETV2) | binding signal (ELF3) | binding signal (CRX) | binding signal (ETV1) | binding signal (ERF) | binding signal (ETV3L) | binding signal (ETS2) | binding signal (ETV3) | binding signal (ETV6) | binding signal (SPDEF) | binding signal (ELF5)
ATCGTT | 1 fold enrichment (6-mer frequency, TF over GST control) | 1.02 fold enrichment (6-mer frequency, TF over GST control) | 1.03 fold enrichment (6-mer frequency, TF over GST control) | 1.04 fold enrichment (6-mer frequency, TF over GST control) | 1.12 fold enrichment (6-mer frequency, TF over GST control) | 1.13 fold enrichment (6-mer frequency, TF over GST control) | 1.03 fold enrichment (6-mer frequency, TF over GST control) | 1.14 fold enrichment (6-mer frequency, TF over GST control) | 1.06 fold enrichment (6-mer frequency, TF over GST control) | 1.01 fold enrichment (6-mer frequency, TF over GST control) | 1.11 fold enrichment (6-mer frequency, TF over GST control) | 1.06 fold enrichment (6-mer frequency, TF over GST control) | 1 fold enrichment (6-mer frequency, TF over GST control) | 1.06 fold enrichment (6-mer frequency, TF over GST control) |  | 
TAGGTT | 1.13 fold enrichment (6-mer frequency, TF over GST control) | 1.18 fold enrichment (6-mer frequency, TF over GST control) | 1.16 fold enrichment (6-mer frequency, TF over GST control) | 1.09 fold enrichment (6-mer frequency, TF over GST control) | 1.12 fold enrichment (6-mer frequency, TF over GST control) | 1.33 fold enrichment (6-mer frequency, TF over GST control) | 1.14 fold enrichment (6-mer frequency, TF over GST control) | 1.25 fold enrichment (6-mer frequency, TF over GST control) | 1.13 fold enrichment (6-mer frequency, TF over GST control) | 1.06 fold enrichment (6-mer frequency, TF over GST control) | 1.08 fold enrichment (6-mer frequency, TF over GST control) | 1.06 fold enrichment (6-mer frequency, TF over GST control) | 1.14 fold enrichment (6-mer frequency, TF over GST control) | 1.16 fold enrichment (6-mer frequency, TF over GST control) | 1.17 fold enrichment (6-mer frequency, TF over GST control) | 1.06 fold enrichment (6-mer frequency, TF over GST control)
